Assay results reported in article PMC13494018.
Unmarked numbers belong to inactive results. How the calls were made is not given here.

B1: design_376_bf9d4634-8475-4fdb-a175-1db49a23bdcd_2272_dldesign_0_cycle1_af2pred (protein)
chain: AEEYLKEAKKYLEEAKKVAEKNPKAKPAYERGKKKYEEYLKKAKETGDYEEYAKKAYIAADQALEHAEFIAK
B2: design_376_bf9d4634-8475-4fdb-a175-1db49a23bdcd_2428_dldesign_0_cycle1_af2pred (protein)
chain: MEEAIKKLKEIAKKLKELSKEAEKLAKEYPKVKNEALKVSGYAETAADQAESALKNKEKAAEAAKWAEKRLEKVEKDLKEVKKKAK
B3: design_376_bf9d4634-8475-4fdb-a175-1db49a23bdcd_2363_dldesign_0_cycle1_af2pred (protein)
chain: AEEEAKQKELIKEMARHIQEAREYRNAAEKLPEKKEEYVKKALEHVEKALEAAEELIKNPKYKEYGEKGKKRAEEVRKKIEEVK
B4: design_376_bf9d4634-8475-4fdb-a175-1db49a23bdcd_2406_dldesign_0_cycle1_af2pred (protein)
chain: HMEELEKLLKEAEKAAKEAAEAYKKDPAEGKKWASKARDLSIEAISLDPSAYEKAKEIAEKVAEVDPEAGKKIKAILERTYEALKRA
B5: design_376_bf9d4634-8475-4fdb-a175-1db49a23bdcd_2251_dldesign_0_cycle1_af2pred (protein)
chain: GAASAAEEAKGHAIAAEAYALSGKKKEEALEDAKKAGEYAKKATPEYQAAVKKLFEKKVERVKAKPESAETAEKMKALFEEVVA
B6: design_376_bf9d4634-8475-4fdb-a175-1db49a23bdcd_2333_dldesign_0_cycle1_af2pred (protein)
chain: SEIAEKLAEWAEKAKASTREEAKAILDELLADEETKEYAELALEIVKDIAGEDAPAEAIGLALRIASDAAEA
B7: design_376_bf9d4634-8475-4fdb-a175-1db49a23bdcd_2125_dldesign_0_cycle1_af2pred (protein)
chain: SPYQKKLEEEAEEIIARARKLAEEAREAAKKAGPKIKSLADEAISYAAIARSLARDGVKYGEKYLELAKEELAKAEELAKEAVKLAKE
B8: design_376_bf9d4634-8475-4fdb-a175-1db49a23bdcd_2270_dldesign_0_cycle1_af2pred (protein)
chain: SMAREKARKESEELRELVKKAREIAKEAKEKAKEKGPEAQKIAKEAAKEAAKAVWYFPDKEKSEKALQKAEELLKEI
B9: design_596_3e5f537c-0703-45f0-993f-ff416531349a_8_dldesign_0_cycle1_af2pred (protein)
chain: EEEEREKVIKKAKEVLDRNGKKALEYAKIVPEVAPEVEKTIKESRAEIEKAAGLSLEEAQKAAAAAVHKVQELRAEAYFLAEKKK
B10: design_376_bf9d4634-8475-4fdb-a175-1db49a23bdcd_1821_dldesign_0_cycle1_af2pred (protein)
chain: SNVKEANKKIDEATKLLVDARKAVYEKGKAAGPEVAAGAQKIIAGAVRGDVAPALADTPEVAALAKQMQAALDKAEKLENEAVKLLS
B11: design_376_bf9d4634-8475-4fdb-a175-1db49a23bdcd_2407_dldesign_0_cycle1_af2pred (protein)
chain: MEEEEKKKKEEAKKLAKELGNLLIEAFDADVEDEEKGEEKLKEAKKLAKELKKLDPELGKKAEKRIKRFEESMKIAKELKEK
B12: design_376_bf9d4634-8475-4fdb-a175-1db49a23bdcd_1797_dldesign_0_cycle1_af2pred (protein)
chain: AADEAKAKAKAALDAAAAAAAKVDPKKAPEVKARAAKAKATLDKLYADFKDDPEIATEVANIFLKGAEALLKEIKAA
B13: design_376_bf9d4634-8475-4fdb-a175-1db49a23bdcd_2226_dldesign_0_cycle1_af2pred (protein)
chain: KYKEEAKKKTEEELEKAAKAVSKENAPKVEKVKKEALKALEEDFSKAAEIIRNFAKEEKENHDVVKKYAAKASEALYEARAAKEVEER
B14: design_376_bf9d4634-8475-4fdb-a175-1db49a23bdcd_2298_dldesign_0_cycle1_af2pred (protein)
chain: GLEEKAKKAVEKAKEYLKKAKAAMEKGDYKSALAYAEQAIHAATAAIKIAKEDPSLKELEEEAKKILEEAKKLLEEAEKKL
B15: design_376_bf9d4634-8475-4fdb-a175-1db49a23bdcd_1954_dldesign_0_cycle1_af2pred (protein)
chain: MTAEEAIKKIEEAAEKASKELKEIGKKNPAVAAYAKAASERVKRRAKRAIKEIKEKGLTGVQAEGLAEAASYFAEDQAENAKKKAEEA
B16: design_596_3e5f537c-0703-45f0-993f-ff416531349a_73_dldesign_0_cycle1_af2pred (protein)
chain: AEKEKEAQKLLEEMVEYGEKKAKEAEKLNPKAGERIRRARERYEKYAKDPEKAKQYVEALKEYADHVVEAAKK
B17: design_376_bf9d4634-8475-4fdb-a175-1db49a23bdcd_2229_dldesign_0_cycle1_af2pred (protein)
chain: MAEKIKKAITEAREKYADARGYAYAAKKDPKFLPEAVKAADAAAAAWEALAKLDPANKAIYDANAAKAKAIGDAAKAAL
B18: design_376_bf9d4634-8475-4fdb-a175-1db49a23bdcd_2064_dldesign_0_cycle1_af2pred (protein)
chain: SEKEEIIKRAKEVAERARKVAAEAKEIGPAALPVLNKATEARALANAARDLAEAGGNLEVAKEVLKEAEELLKKAEEELKKLKKE
B19: design_596_3e5f537c-0703-45f0-993f-ff416531349a_46_dldesign_0_cycle1_af2pred (protein)
chain: KYKELLKKAKELYEKAIAAAGDPAKAAAELKKANAAFTDALAEARAESKENFKKVRKEYGELKAKYEAAKAAA

Each binder was assayed against VTCN1, Q7Z7D3.
VTCN1, Q7Z7D3, sequence (Q7Z7D3 whole entry): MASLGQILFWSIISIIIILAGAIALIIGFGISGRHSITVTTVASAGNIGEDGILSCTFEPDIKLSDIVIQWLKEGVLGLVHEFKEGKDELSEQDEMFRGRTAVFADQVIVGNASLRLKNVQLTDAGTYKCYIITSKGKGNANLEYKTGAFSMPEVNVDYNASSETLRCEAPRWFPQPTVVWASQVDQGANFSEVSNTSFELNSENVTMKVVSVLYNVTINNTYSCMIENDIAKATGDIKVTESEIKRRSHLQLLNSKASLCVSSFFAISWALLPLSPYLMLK
With B1 the “binding in a display sort” value was “not found”.
In the case of B2, the “binding in a display sort” value is reported as “not found”.
For B3, the “binding in a display sort” value was “not found”.
In the case of B4, the “binding in a display sort” value is reported as “not found”.
B5 was tested, and the “binding in a display sort” value was “not found”.
With B6 the “binding in a display sort” value was “not found”.
For B7, the “binding in a display sort” value was “not found”.
In the case of B8, the “binding in a display sort” value is reported as “not found”.
In the case of B9, the “binding in a display sort” value is reported as “not found”.
With B10 the “binding in a display sort” value was “not found”.
In the case of B11, the “binding in a display sort” value is reported as “not found”.
In the case of B12, the “binding in a display sort” value is reported as “not found”.
In the case of B13, the “binding in a display sort” value is reported as “not found”.
In the case of B14, the “binding in a display sort” value is reported as “not found”.
For B15, the “binding in a display sort” value was “not found”.
B16 was tested, and the “binding in a display sort” value was “not found”.
With B17 the “binding in a display sort” value was “not found”.
For B18, the “binding in a display sort” value was “not found”.
B19 was tested, and the “binding in a display sort” value was “not found”.
